Experimental data from paper PMC4336329 (PLoS ONE, 2015).
About 2,200 (0.71%) of roughly 310,000 compounds showed an effect of 50% or more. The effect is printed as a negative number. Many of the other results were omitted from the sample, so strong results are more common in it than they were.

What follows are molecules tested against human ether-à-go-go-related gene (hERG) potassium channel (human, UniProt Q12809) (assay: primary screen, population patch clamp on CHO cells stably expressing hERG; higher = less effect of the substance).
Sequence of human ether-à-go-go-related gene (hERG) potassium channel (Q12809 whole entry, looked up): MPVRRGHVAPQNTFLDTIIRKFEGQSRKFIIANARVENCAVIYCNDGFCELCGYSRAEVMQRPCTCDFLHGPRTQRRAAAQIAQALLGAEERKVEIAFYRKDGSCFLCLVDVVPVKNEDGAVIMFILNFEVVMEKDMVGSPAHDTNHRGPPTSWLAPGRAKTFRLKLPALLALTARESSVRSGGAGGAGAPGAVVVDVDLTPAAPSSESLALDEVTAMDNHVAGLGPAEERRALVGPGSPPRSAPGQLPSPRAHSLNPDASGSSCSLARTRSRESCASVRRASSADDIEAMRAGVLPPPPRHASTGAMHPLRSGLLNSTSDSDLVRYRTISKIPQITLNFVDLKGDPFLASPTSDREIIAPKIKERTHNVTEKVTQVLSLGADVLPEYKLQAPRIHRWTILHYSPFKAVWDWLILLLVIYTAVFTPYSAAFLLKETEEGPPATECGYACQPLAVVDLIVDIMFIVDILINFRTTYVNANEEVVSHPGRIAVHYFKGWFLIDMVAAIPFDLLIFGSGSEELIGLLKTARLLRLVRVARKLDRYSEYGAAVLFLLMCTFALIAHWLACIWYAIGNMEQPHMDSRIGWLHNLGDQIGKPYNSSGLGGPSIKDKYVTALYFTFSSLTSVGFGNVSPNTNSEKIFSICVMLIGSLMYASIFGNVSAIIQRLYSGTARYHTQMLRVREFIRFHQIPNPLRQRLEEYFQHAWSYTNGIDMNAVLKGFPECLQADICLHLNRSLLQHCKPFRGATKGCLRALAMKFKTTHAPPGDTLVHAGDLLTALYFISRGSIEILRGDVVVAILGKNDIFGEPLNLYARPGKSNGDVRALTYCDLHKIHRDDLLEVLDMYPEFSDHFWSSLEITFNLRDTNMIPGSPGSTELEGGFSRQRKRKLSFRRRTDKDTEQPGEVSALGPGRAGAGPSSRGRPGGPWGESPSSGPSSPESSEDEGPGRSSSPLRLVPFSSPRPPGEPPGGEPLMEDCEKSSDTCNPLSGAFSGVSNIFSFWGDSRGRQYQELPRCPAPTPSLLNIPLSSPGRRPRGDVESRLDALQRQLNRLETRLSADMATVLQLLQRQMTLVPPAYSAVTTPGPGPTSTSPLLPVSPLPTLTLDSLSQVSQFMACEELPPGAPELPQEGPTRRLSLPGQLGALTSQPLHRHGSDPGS

SMILES	hERG current change (%, negative = inhibition) at 1uM [%]
c1ccc2c(c1)OCCOCCOCCO2	13.2
COCCCn1c(=N)c(C(=O)NCC2CCCO2)cc2c(=O)n3cccc(C)c3nc21 (centres unmarked)	-74.8
O=S(=O)(c1ccccc1)N(CC(O)CN1CCCC1)c1ccccc1 (centres unmarked)	3.65
O=C(Nc1cccc(-c2cccc(F)c2)c1)C1CCN(C2CCC2)CC1	-26.1
O=C(c1ccc(-c2cccc(C(F)(F)F)c2)o1)N1CCCCCCC1	5.25
O=C1c2ccccc2C(=O)N1/N=C/c1ccc(O)c(O)c1	13.9
CN(CC1CCN(CCc2cccc(C(F)(F)F)c2)CC1)C(=O)c1ccc(F)cc1F	-35.9
CSc1nc(SCC(=O)NCc2ccco2)c2c3c(sc2n1)CN(C)CC3	4.1
Cc1cc(Cl)c2oc(C(=O)N3CCN(C(=O)c4ccco4)CC3)c(C)c2c1	7.14
CN(C)C1=NC[C@H](Cc2ccccc2)N1CCCC1CCCC1	-56.8
O=C(O)C(=O)O.OCc1ccccc1OCCCN1CCC(Cc2ccccc2)CC1	-65.9
O=C(NCCN1CCOCC1)c1cc([N+](=O)[O-])cc([N+](=O)[O-])c1	12.5
COc1ccc(NC(=O)c2cc([N+](=O)[O-])ccc2NC(=O)CNC2CCCCC2C)c(OC)c1 (centres unmarked)	-78.8
OCCC1CN(Cc2ccc(F)cc2)CCN1CCCc1ccccc1 (centres unmarked)	-55
COc1ccc(NC(=O)C2CCN(C(=O)c3ccc(OC)cc3)CC2)cc1	-69.6
CCc1ccc2[nH]c(=O)c(CN(CCN(CC)CC)C(=O)NC3CCCCC3)cc2c1	-51.5
Cc1nc(SCC(=O)N2CCN(C(=O)c3ccco3)CC2)c2c(C)c(C)sc2n1	-43.9
O=C(CSc1ccc(F)cc1)Nc1ccc(Br)cc1	13.9
O=C(O)CCN(CCC(=O)O)c1nnc(SCc2ccccc2)s1	11.7
Cn1c(CN2CCCCC2)nc2cc([N+](=O)[O-])ccc21	-2.57

SMILES	hERG current change (%, negative = inhibition) at 1uM [%]
Cc1onc(-c2c(Cl)cccc2Cl)c1C(=O)Nc1ccc(Cl)cn1	11.3
O=C(CN1CCCC1=O)NCCc1ccccc1	8.88
CCCC(=O)N1CCCC(C(=O)c2cccc(OC(C)C)c2)C1 (centres unmarked)	9.81
Cc1cc(C(=O)NC2CCCc3c2cnn3-c2ccc(C)c(C)c2)no1 (centres unmarked)	1.86
COc1ccc(CNC(=O)COC(=O)CC2CC3CCC2C3)cc1OC (centres unmarked)	6.66
CCN1CCCC1CN(Cc1cc2ccc(C)cc2[nH]c1=O)C(=S)Nc1cccc(OC)c1 (centres unmarked)	-44
CC(C)C[C@@H](COc1ccccc1)N1CCN(CCc2ccccc2)CCC1=O	-61.7
COc1ccc(-n2nc([N+](=O)[O-])c(=NC3CCN(Cc4ccccc4)CC3)n2O)cc1	-6.46
CCn1cc([N+](=O)[O-])c(C(=O)N2N=C(c3ccc(O)c(OC)c3)CC2c2ccccc2O)n1 (centres unmarked)	18.1
COc1ccc(NC(=S)Nc2ccc(OC)cc2OC)c(OC)c1	17.8
CCOc1cc(NC(=S)NCCCN2CCOCC2)c(OCC)cc1NC(=O)c1ccccc1	16.1
NC(=O)c1ccccc1NC(=O)CN1CCN(Cc2ccccc2)CC1	-77.7
CC[n+]1c(/C=C/N(C)c2ccccc2)oc2ccccc21.O=S(=O)([O-])CCO	12
CC(=O)N1CCN(CC(=O)Nc2ccccc2Sc2ccc(Cl)cc2)CC1	-58.3
Cc1ccc(C(=O)NCCCNCCCNC(=O)c2ccc(C)nc2)cn1	-10.3
C/C=C(\C)C(=O)OC1c2c(ccc3ccc(=O)oc23)OC(C)(C)C1OC(C)=O (centres unmarked)	-54.7
COc1ccc(-c2noc3c2-c2nc(-c4ccccc4C)sc2CC3)cc1	15.4
Cc1ccc(N2C(=O)CC(NCc3ccc4c(c3)OCO4)C2=O)cc1Cl (centres unmarked)	-12.2
CCOC(=O)N1CCN(C(=O)COC(=O)c2ccc(O)cc2O)CC1	16.8
C/C(N)=C(/C#N)C(=O)CSc1nc2ccccc2[nH]1	5.05

SMILES	hERG current change (%, negative = inhibition) at 1uM [%]
COc1ccc(Nc2nc(N)c(C(=O)c3ccc(OC)cc3)s2)cc1	-5.28
COc1ccc(OCCCN2CCCC(C)C2)cc1 (centres unmarked)	-2.33
COc1ccc(CN2CCN(Cc3ccc(C)cc3)CC2)c(OC)c1.O=C(O)C(=O)O	-18.9
CCCc1[nH]n(-c2nc3ccccc3s2)c(=O)c1C=NCCN1CCOCC1	-4.58
CCOC(=O)C1CCCN(Cc2ccc(OC)cc2OC)C1 (centres unmarked)	-13.6
C=CCn1c(SCC(=O)N(CC)C2CCS(=O)(=O)C2)nc2cc(C(=O)O)ccc2c1=O (centres unmarked)	16.4
Cc1ccc(C(=O)Nc2cnc3ccccc3c2)cc1	6.66
NC(=O)CSc1n[nH]c(=O)n1CCc1ccccc1	10.4
CC1CC(C)CN(C(=O)c2ccc(C(=O)c3ccccc3)cc2)C1 (centres unmarked)	-1.23
CC(=O)c1cc(C#N)c(SCc2ccc([N+](=O)[O-])cc2)nc1C	10.4
O=C1NC(=O)C(CCc2ccncc2)(Cc2ccc3c(c2)OCO3)C(=O)N1CCc1ccccc1 (centres unmarked)	-10.8
COc1cccc2c1OCC(CN1CCN(Cc3ccccc3F)C(CCO)C1)=C2 (centres unmarked)	12
Cc1ccc(CN(c2ccc(C(=O)NCc3cccnc3)cc2)S(C)(=O)=O)cc1	1.51
O=C(NCc1ccc2c(c1)OCO2)c1cnc2ccccn2c1=O	5.17
O=C(NC1CCN(Cc2ccc(F)cc2)CC1)c1ccccc1	-15.9
COc1ccc(S(=O)(=O)N2CCC(C(=O)NCCc3ccccc3)CC2)cc1	9.96
COc1ccc(C(=O)CCC(=O)N2CCN(c3ccc([N+](=O)[O-])cc3)CC2)cc1	-28.4
CCOc1ccccc1N1CCN(c2nc3ccccc3nc2C(C#N)C(=O)OC(C)C)CC1 (centres unmarked)	12.5
C=CCn1c(SCC(=O)N2CCN(c3ccc(F)cc3)CC2)nnc1-c1cccs1	-52.4
